Assay outcomes as filed in PubChem.
Only some compounds are listed: those with a hit (about 19% of all), similar ones and a draw of the others.
IL1B secr inh: qHTS for Inhibitors of Inflammasome Signaling: IL-1-beta AlphaLISA Primary Screen; 4.7% of 360,000 active; AID 743279, 2014; THP-1 LPS/ATP IL-1B secretion, AlphaLISA, 16 h; hits give low values; activity change, % at 57.5 µM; in the data active = activity change below about -50%; inconclusive = mostly about -30% to -49%
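THP-1 cells pretreated 1 hr with compounds (up to 57.5 uM final), then stimulated with LPS (250 ng/mL final) plus ATP (1.25 mM final); secreted IL-1B measured by AlphaLISA after 16 hr, decreased signal indicating inhibition.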
DT40 TDP1 CPT: qHTS for Inhibitors of human tyrosyl-DNA phosphodiesterase 1 (TDP1): qHTS in cells in presence of CPT; chicken DT40 Tdp1-/-;hTDP1 cells + 20 nM CPT, ATP luminescence, 48 h; Potency, µM (series often up to 46.2 µM), for the others: top-dose activity change, negative = growth inhibition, hits mostly inhibitors; 12% of 420,000 active; note: potency is the fitted concentration of half-maximal effect; nearly all actives have a fitted effect of over 55% in size
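Cell growth measured by CellTiter-Glo luminescence after a minimum 48 h, 37 C compound exposure with 20 nM CPT in Tdp1-knockout DT40 cells stably expressing hTDP1, seeded 400/well; qHTS titration format.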
TDP1 cell noCPT: qHTS for Inhibitors of human tyrosyl-DNA phosphodiesterase 1 (TDP1): qHTS in cells in absence of CPT; DT40 Tdp1-/- hTDP1 cells, no CPT, ATP luminescence, 48 h; Potency, µM (doses to about 46.2 µM), without a hit: top-dose activity change, negative = growth inhibition, usual class: inhibitors; 15% of 420,000 active; note: potency is the fitted concentration of half-maximal effect; nearly all actives have a fitted effect of over 55% in size
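Growth of hTDP1-complemented DT40 Tdp1-knockout cells is measured by ATP luminescence after at least 48 hr compound exposure at 37 °C, with DMSO substituting for the 20 nM CPT used in the parallel screen.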
HT1080-NT tox: qHTS for induction of synthetic lethality in tumor cells producing 2HG: qHTS for the HT-1080-NT fibrosarcoma cell line; HT-1080-NT fibrosarcoma viability, CellTiter-Glo ATP luminescence, 48 h; AID 686970, 2013; Potency, µM (titrated, usually from 46.1 µM), for inactives: at the highest dose activity, negative = less viability, usual class: cytotoxic; 1.6% of 360,000 active;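 note: NT is the 2HG producing partner of a matched IDH1 knockdown line; potency is the fitted concentration of half-maximal effect; 0% = DMSO-treated cells and -100% = media-only wells without cells; nearly all actives have a fitted effect of over 55% in size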
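Luminescent CellTiter-Glo readout after 48 hours of compound exposure at 37 degrees C defined viability of HT-1080-NT cells. Activity was normalized to DMSO wells and cell-free media wells; concentration-response curves were fitted and assigned curve classes.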
ELG1 DNA repair: qHTS screen for small molecules that inhibit ELG1-dependent DNA repair in human embryonic kidney (HEK293T) cells expressing luciferase-tagged ELG1; HEK293T ELG1-luciferase reporter, luminescence, 16 h; DNA damage induced by 5-fluorouridine; Potency, µM (top dose mostly 46.1 µM), without a hit: at the top dose activity change, negative = inhibition, usual class: inhibitors; 2.3% of 330,000 active; AID 504467, 2011; note: potency is the fitted concentration of half-maximal effect; nearly all actives have a fitted effect of over 55% in size
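Luminescence from the luciferase reporter, measured 30 min after ONE-Glo reagent at room temperature, was the read-out. Beforehand, 2,000 cells per well were exposed for 16 hr at 37 °C to 5-fluorouridine together with compound or vehicle.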
HT1080 IDH1KD tx: qHTS for induction of synthetic lethality in tumor cells producing 2HG: qHTS for the HT-1080-IDH1KD cell line; HT-1080 IDH1 knockdown viability, ATP luminescence, 48 h; AID 686971, 2013; Potency, µM (doses to about 46.1 µM), for the others: top-dose activity, negative = toxicity, most hits filed as cytotoxic; 2% of 360,000 active;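 note: potency is the fitted concentration of half-maximal effect; 0% = DMSO wells and -100% = cell-free medium wells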
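% activity derives from luminescence (CellTiter-Glo), normalised to DMSO and no-cell wells. HT-1080-IDH1KD cells, 750/well, had 48 h compound exposure at 37 °C.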
* marks the source's active call; other numbers are inactive results; i = inactive; u = inconclusive; x = not tested or not shown; [ ] = remark or other dose. Unless noted, calls come from the whole dose curve; as a rule, active = well fitted curve in the direction sought with a large enough effect; inconclusive = small, poorly fitted or top-dose-only effect, or another doubt; inactive = no such curve, though single readings can be large; an effect the other way counts as inactive or inconclusive. Unless noted, % is set by controls: 0 for no effect and ±100 for the full control effect.

SMILES	IL1B secr inh	DT40 TDP1 CPT	TDP1 cell noCPT	HT1080-NT tox	ELG1 DNA repair	HT1080 IDH1KD tx
CNc1cncc(-c2cccc(C(=O)N(C)C)c2)n1	-9	-26%	u	15%	x	5%
CN(CCC(=O)c1ccccc1)CCC(=O)c1ccccc1	-10	4.6µM*	2.9µM*	8%	5%	6%
COc1ccc(C(=O)Nc2ccc(S(=O)(=O)N3CCc4ccccc43)cc2)cc1	-23	26µM*	23µM*	-3%	x	u
Cc1ccc(C(=O)COC(=O)c2cc(-c3cccs3)nc3ccccc23)cc1	x	u	18µM*	x	x	x
O=C(c1ccc(CS(=O)(=O)c2c(Cl)cccc2Cl)o1)N1CCN(c2ccccc2)CC1	x	u	15µM*	x	x	x
C#CCONC(=O)c1cc(OCC(F)(F)F)ccc1OCC(F)(F)F	-7	1%	0%	8%	-3%	11%
Brc1ccc2ncnc(NCc3ccccc3)c2c1	u	7.3µM*	8.2µM*	u	4.1µM*	0%[9.24 µM]
CC(=O)c1sc(NC(=O)CCS(=O)(=O)c2ccc(C)cc2)nc1C	-107*	9.2µM*	18µM*	5%	10%	8%
O=C(/C=C/c1cccs1)N1CCC2(CC1)Oc1ccc(Cl)cc1C(=O)C21CC(c2ccc(Cl)cc2)=NO1 (stereo not drawn)	-17	2%	-6%	5%	x	1%
COC(=O)CCc1nc2cc(Cl)ccc2n(Cc2ccccc2)c1=O	7	-11%	u	-13%	9%	-2%
Cc1ccsc1CNC(=O)C1(C)CCCN1CC(C)C (stereo not drawn)	11	15µM*	u	16%	x	6%
CNC(=O)CSc1nc2[nH]ncc2c(=O)[nH]1	-17	-10%	7%	7%	2%	3%
CCN(CC)C(=O)C1CCCN(C(=O)c2ccc3nc(-c4cccc(OC)c4)oc3c2)C1 (stereo not drawn)	-7	23µM*	12µM*	1%	x	-2%
O=C(CC(C(=O)O)c1ccc(F)cc1)c1ccc(Cl)cc1 (stereo not drawn)	20	3%	-14%	16%	6%	4%
CC1CC(C)CN(C(=O)CCNS(=O)(=O)c2ccc3c(c2)CCC(=O)N3)C1 (stereo not drawn)	-5	-10%	-2%	20%	5%	15%
Fc1ccccc1NC(=S)NN(Cc1ccccc1)c1ccccc1	3	u	u	11µM*	-4%	u
COc1ccc(CN(Cc2cccn2C)S(=O)(=O)c2cccc(C(F)(F)F)c2)cc1	4	18µM*	u	-3%	u	-1%
Cn1c(=O)oc2cc(S(=O)(=O)NCc3ccc(C(=O)O)cc3)ccc21	28	-4%	0%	0%	5%	-4%
CN(C)C(CNC(=O)c1ccc(-c2ccccc2)cc1)c1ccccc1 (stereo not drawn)	-54*	u	18µM*	16µM*	u	16µM*
Cc1ccc(S(=O)(=O)NCc2ccccc2)cc1C(=O)NCc1ccccn1	33	1%	17%	-5%	4%	-3%
NC(C(=O)O)C1ON=C(Cl)C1O (stereo not drawn)	56	5.8µM*	5.8µM*	21µM*	x	u
Cc1c(Cl)cccc1NC(=S)NCCc1ccc(F)cc1	-82*	-27%	-19%	-14%	2%	-6%
c1ccc(CCCCN2C(Nc3ccccc3)=NC[C@@H]2Cc2ccccc2)cc1	-55*	u	23µM*	-23%	-14%	-5%
O=c1c2ccccc2c(C=NCCCN2CCOCC2)c(O)n1Cc1ccccc1	-8	18µM*	u	-15%	11%	-22%
O=C(Nc1ccccc1Cl)c1ccccc1Cl	-1	1%	-4%	-5%	23%	7%
SMILES	IL1B secr inh	DT40 TDP1 CPT	TDP1 cell noCPT	HT1080-NT tox	ELG1 DNA repair	HT1080 IDH1KD tx
COc1ccc(NC(=O)Nc2ccc(C(=O)N3CCOCC3)cc2)c(OC)c1	-5	-6%	-7%	22%	3%	13%
CC1=C(C(=O)N(C)C)CC(CC(=O)NCc2cccc3ccccc23)C(=O)N1CCC1=CCCCC1 (stereo not drawn)	-19	u	u	3%	x	-1%
CCCOC(=O)c1ccc(Oc2c(-c3ccc(OCC)cc3O)n[nH]c2C)cc1	-102*	16µM*	18µM*	u	u	u
COc1cc(C(=S)N2CCCC2)cc(Cl)c1OCC(=O)Nc1ccc(C)cc1C	-16	13µM*	u	-17%	u	-13%
COCc1cc(C)nc(SCc2ccc([N+](=O)[O-])cc2)c1C#N	-17	-22%	-16%	5%	-25%	5%
Cc1cc(C(=O)NCC2CCC3(CCN(Cc4ccccc4C)CC3)O2)n(C)n1 (stereo not drawn)	x	-26%	-16%	x	x	x
O=C(Nc1ccc(Br)cc1F)c1ccc2c(c1)N(Cc1ccccc1)C(=O)CS2=O (stereo not drawn)	-58*	9.2µM*	13µM*	u	-8%	-27%
C=CCn1c(SCC(=O)NC2CCCC2)nc2c([nH]c3ccccc32)c1=O	i	-21%	-12%	-10%	1%	-10%
COc1ccc(-c2nc3ccc(C(=O)NCc4ccccc4)cc3nc2-c2ccc(OC)cc2)cc1	x	u	15µM*	x	x	x
CC(=O)c1cccc(NC(=O)c2ccc(Cl)c(S(=O)(=O)N3CCOCC3)c2)c1	x	u	0.46µM*	x	x	x
Cc1cc(C)n2nc(SCC(=O)Nc3ccc(F)c(F)c3F)nc2n1	-9	-8%	-18%	21%	-12%	10%
N#Cc1c(N)[nH]c(=S)c(C#N)c1-c1ccccc1	-8	21µM*	u	u	0%	u
O=S1(=O)CC(N2CC=CC2)CN1Cc1cn(Cc2ccccc2)nn1 (stereo not drawn)	10	12%	3%	26%	x	1%
